A selection: hits, their analogues and other compounds. The true share with any hit is near 3%.
VDR inhibitor: Inhibitors of the vitamin D receptor (VDR): qHTS; Vitamin D3 receptor (Homo sapiens), P11473; VDR-SRC2-3 peptide fluorescence polarization, 2 h; Potency, µM, for inactives: max response, negative = inhibition, usual class: inhibitors; hit rate 0.93% among 400,000; AID 504847, 2011
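Signal is fluorescence polarization, reporting how far test compounds block the interaction of VDR with the SRC2-3 coregulator peptide after a 2 h room-temperature incubation.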
GCN5L2 inh: qHTS Assay for Inhibitors of GCN5L2; GCN5L2 HAT assay, ThioGlo1 CoA-SH fluorescence; Potency, µM (top dose mostly 58.9 µM), inactives show top-dose activity change, negative = inhibition, actives largely listed as inhibitors; hit rate 0.21% among 390,000; AID 504327, 2011; Histone acetyltransferase KAT2A (Homo sapiens), Q92830
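Free CoA generated was detected with ThioGlo1 (50uM) fluorescence at Ex340nm/Em540nm, read immediately and after 20 min at room temperature. Enzyme, 20 nM in HEPES pH 7.5 buffer, saw compounds 15 min before adding 75uM H3(1-25) peptide and 70uM acetyl-CoA.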
PLK1 PBD inh: qHTS for Inhibitors of PLK1-PDB (polo-like kinase 1 - polo-box domain): Primary Screen; Potency, µM, for the others: max response, negative = inhibition, usual class: inhibitors; hit rate 2.8% among 360,000; Plk1 PBD binding of FITC phosphopeptide, fluorescence polarization; Serine/threonine-protein kinase PLK1 (Homo sapiens), P53350; AID 720504, 2013; further: series mostly up to about 57 µM; nearly all actives have a fitted effect of over 65% in size
Target sequence (P53350 whole entry, looked up, the tested form may be a part): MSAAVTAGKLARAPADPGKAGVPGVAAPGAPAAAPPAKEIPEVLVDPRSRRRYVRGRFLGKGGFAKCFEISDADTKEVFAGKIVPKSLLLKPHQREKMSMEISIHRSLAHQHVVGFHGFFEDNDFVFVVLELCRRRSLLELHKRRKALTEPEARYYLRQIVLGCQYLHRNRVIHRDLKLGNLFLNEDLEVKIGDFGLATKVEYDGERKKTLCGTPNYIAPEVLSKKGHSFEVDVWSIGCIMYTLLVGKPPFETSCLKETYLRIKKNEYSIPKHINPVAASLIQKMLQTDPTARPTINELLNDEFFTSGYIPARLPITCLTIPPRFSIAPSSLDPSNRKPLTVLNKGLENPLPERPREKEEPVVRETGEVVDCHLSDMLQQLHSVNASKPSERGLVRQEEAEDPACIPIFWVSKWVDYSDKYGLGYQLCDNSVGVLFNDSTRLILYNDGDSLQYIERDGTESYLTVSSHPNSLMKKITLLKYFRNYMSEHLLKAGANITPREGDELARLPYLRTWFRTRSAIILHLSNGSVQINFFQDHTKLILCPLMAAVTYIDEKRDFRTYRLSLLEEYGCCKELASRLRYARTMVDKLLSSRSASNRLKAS
12-LOX inh: Primary qHTS assay for inhibitors of human arachidonate 12S-lipoxygenase (ALOX12): Round 2. hit rate 1.1% among 580,000. Polyunsaturated fatty acid lipoxygenase ALOX12 (Homo sapiens), P18054. purified 12hLO, xylenol orange hydroperoxide absorbance. Potency, µM (series often up to 108 µM), inactives show at the top dose activity change, negative = inhibition, most hits filed as inhibitors
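Hydroperoxide product was detected by ferrous iron/xylenol orange as the 573 to 405 nm absorbance ratio. Arachidonic acid at 40 uM (final) was turned over for 30 min at room temperature by 150 nM human 12hLO, pH 7.0 Hepes buffer, after 15 min compound preincubation.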
* marks the source's active call; other numbers are inactive results; ? = inconclusive; / = no result shown; ! = a repeat was not active; [ ] = dose if it differs, or a comment. The call rests on the fitted dose curve; in most records, active means well fitted curve in the direction sought with a large enough effect; inconclusive means small, poorly fitted or top-dose-only effect, or another doubt; inactive means no such curve, though single readings can be large; an effect the other way counts as inactive or inconclusive. On the % scale 0 is the no-effect control and ±100 the full control effect; potency means the concentration at half of the fitted maximal effect.

SMILES	VDR inhibitor	GCN5L2 inh	PLK1 PBD inh	12-LOX inh
Cc1cc(C)c(C)c(S(=O)(=O)N2C(=S)NC(=O)C2C(C)C)c1C (stereo not drawn)	-11%	-3%	27µM*	?
CCOc1ccc(NC(=S)Nc2cccnc2)cc1	-19%	-3%	30µM*	-29%
O=C(CCCc1ccccc1)NCc1ccco1	/	/	/	6%
CC(NS(C)(=O)=O)C(=O)O (stereo not drawn)	/	/	/	9%
Cc1c(C(=O)N2CCCCC2)c(S(=O)(=O)NCc2ccccc2Cl)c(C)n1C	?	-2%	27µM*	-29%
COc1ccc(N2CC(C(=O)N(C)Cc3cnn(C)c3)CC2=O)cc1 (stereo not drawn)	/	/	/	4%
NSc1nc(N)c2nc(-c3ccccc3)c(-c3ccccc3)nc2n1	8.9µM*	-6%	13µM*	?
COc1cc(/C=C2\SC(=O)N(c3ccccc3Cl)C2=O)cc([N+](=O)[O-])c1O	-17%	-13%	?	?
CC(SCc1cccc(C#N)c1)C(=O)NC(C)(C)C (stereo not drawn)	/	/	/	7%
O=C/C=C/c1c(-c2ccccc2)cc2oc3ccccc3cc1-2	35µM*	-10%	-12%	?
C=Cc1ccc(COc2ccc3c(=O)c(Oc4ccccc4OC)coc3c2)cc1	/	/	/	17%
O=C(C1CCCN(Cc2ccccc2Cl)C1)N1CCCCC1 (stereo not drawn)	3%	1%	4%	?
Fc1cccc(COc2ccc(-c3nnco3)cc2)c1	/	/	/	10%
O=C(Nc1nc(-c2ccccn2)cs1)c1ccc(F)c(S(=O)(=O)N2CCOCC2)c1	89µM*	-10%	12µM*	-20%
CC(OC(=O)c1csc(NCc2ccccc2)n1)C(=O)NC1(C#N)CCCCC1 (stereo not drawn)	/	/	/	-12%
O=c1cc(CO)oc(C(Nc2ccccn2)c2ccsc2)c1O (stereo not drawn)	/	7%	/	/
Nc1scc2c(C(=O)N/N=C/c3ccc(Cl)cc3)nn(-c3ccccc3)c(=O)c12	?	?	?	6.3µM*
O=C(O)C1CCCCC1C(=O)NC1C2CC3CC(C2)CC1C3 (stereo not drawn)	3%	-2%	-5%	-12%
O=C(NCCNc1ccncc1)Nc1ccccc1	/	/	/	-28%
CN(C)c1ccc(C(=S)N2CCOCC2)cc1	-9%	-8%	-4%	0%
CCC(CO)Oc1cc(NCc2ccccc2)c2ncn(C(C)C)c2c1 (stereo not drawn)	?	-10%	-2%	?
CC1=C(C(=O)Nc2cccnc2)C(c2ccncc2)n2nnnc2N1 (stereo not drawn)	15%	-3%	2%	0%
Cc1sc(NC(=O)c2ccco2)c(C(c2ccc(F)cc2)N2CCN(C)CC2)c1C (stereo not drawn)	1%	-2%	-5%	/
Cc1c(Cc2ccccc2)sc(NC(=O)C(C)(C)C)c1C(N)=O	-8%	-1%	19µM*	-35%
CC(=O)OC1=CSc2cccc3cccc1c23	/	/	/	40µM*
SMILES	VDR inhibitor	GCN5L2 inh	PLK1 PBD inh	12-LOX inh
COc1ccc(OCC(=O)NCc2nc(-c3ccccc3)no2)cc1	-16%	/	30µM*	?
CC(=O)c1ccc(NS(=O)(=O)c2ccc(N/C=C/C(=O)c3ccc(F)cc3)cc2)cc1	-25%	-10%	17µM*	-12%
COc1ccc(/C(C)=N/NC(=S)Nc2cc(C)ccc2C)cc1	-14%	-8%	-11%	45µM*
O=C(CCl)N1c2ccccc2Oc2ccc3ccccc3c21	20µM*	/	8.4µM*	?
CCS(=O)(=O)NCc1ccnc(N2CCN(c3ccc(F)cc3)CC2)c1	/	/	/	46%
O=C1c2ccccc2NC(c2ccc(-c3ccc(C(F)(F)F)cc3)o2)N1O (stereo not drawn)	-21%	-4%	/	28µM*
CC(O)(c1cccc(F)c1)c1nc(-c2ccncc2)cs1 (stereo not drawn)	/	/	-4%	6%
N#C/C(=N\Nc1ccc([N+](=O)[O-])cc1)C(N)=S	?	-6%	-24%	25µM*
CCOc1ccccc1N(C)C(=O)c1ccc2c(=O)n3c(nc2c1)CCCCC3	-22%	-3%	24µM*	9%
CNc1oc(-c2ccc(Cl)cc2)nc1S(=O)(=O)c1ccc2c(c1)OCCO2	/	/	/	7%
Cc1ccc(-c2cc(C(=O)N3CCN(C(=O)c4ccco4)CC3)c3ccccc3n2)o1	/	/	/	18µM*

High-throughput results: PubChem, National Center for Advancing Translational Sciences (NCATS)
